Laboratory results: PubChem BioAssay (NCI)
About 83,000 compounds went through this panel and 20% of them were active in at least one assay; those are over-represented in the sample as a whole.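 Single-concentration screen, 48 h exposure, 96-well plates. Endpoint: percent growth. Below 10 = active.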 A number with no mark means an inactive call. The source made the active and inactive calls.

How the values were obtained:
Experiment in all cases: NCI-60 one-dose screen, 48 h (100 = growth as untreated, 0 = no growth, -100 = all killed)
Settings in all cases: 10 µM unless noted
NCI-H23 lung = system: NCI-H23 lung
NCI-H226 lung = system: NCI-H226 lung
NCI-H322M lung = system: NCI-H322M lung
HOP-62 NSCLC = system: HOP-62 NSCLC
NCI-H460 lung = system: NCI-H460 lung
NCI-H522 lung = system: NCI-H522 lung
A549/ATCC NSCLC = system: A549/ATCC NSCLC
786-0 renal = system: 786-0 renal
COLO 205 colon = system: COLO 205 colon
DU-145 prostate = system: DU-145 prostate
K-562 leukemia = system: K-562 leukemia
MALME-3M melanoma = system: MALME-3M melanoma
MDA-MB-231 breast = system: MDA-MB-231 breast
RXF 393 renal = system: RXF 393 renal
SF-268 CNS = system: SF-268 CNS
SF-295 CNS = system: SF-295 CNS
SF-539 CNS = system: SF-539 CNS
UACC-257 melanoma = system: UACC-257 melanoma
M14 melanoma = system: M14 melanoma
HCT-15 colon = system: HCT-15 colon

| Structure (SMILES) | growth (NCI-H23 lung) | growth (NCI-H226 lung) | growth (NCI-H322M lung) | growth (HOP-62 NSCLC) | growth (NCI-H460 lung) | growth (NCI-H522 lung) | growth (A549/ATCC NSCLC) | growth (786-0 renal) | growth (COLO 205 colon) | growth (DU-145 prostate) | growth (K-562 leukemia) | growth (MALME-3M melanoma) | growth (MDA-MB-231 breast) | growth (RXF 393 renal) | growth (SF-268 CNS) | growth (SF-295 CNS) | growth (SF-539 CNS) | growth (UACC-257 melanoma) | growth (M14 melanoma) | growth (HCT-15 colon) |
| --- | --- | --- | --- | --- | --- | --- | --- | --- | --- | --- | --- | --- | --- | --- | --- | --- | --- | --- | --- | --- |
| COc1cc(Oc2cc(-c3cccnc3)ccc2NC(=O)Nc2ccc(F)cc2F)cc(OC)c1OC | 99% | 97% | 112% | 96.4% | 99.1% | 94.8% | 94.6% | 100% | 96.9% | 113% | 96.6% | 105% | 91.5% | 97.5% | 107% | 110% | 105% | 92.6% |  |  |
| COc1ccc(-c2cc(Cc3cccs3)c(=O)n(Cn3ccc4ccccc43)n2)cc1 | 105% | 104% | 110% | 105% | 115% | 95.5% | 104% | 110% | 110% | 110% | 105% | 106% | 100% | 116% | 110% | 101% | 101% | 103% | 106% | 98.4% |
| COc1cc(C2CC(c3ccc(C)cc3)=NN2C(C)=O)ccc1Oc1ccnc2cc(Cl)ccc12 (stereo not drawn) | 59.9% | 45.4% | 79.9% | 16.4% | 32.3% | 41.4% | 68.7% | 21.9% | 99.2% | 74.8% | 93.3% | 94.7% | 35.7% | 26.7% | 41.9% | 14.9% | 23.1% | 102% | 106% | 90.7% |
| CN(CCOc1ccc(CC2SC(=O)NC2=O)cc1)c1ccccn1 (stereo not drawn) | 99.7% | 98.9% | 95.3% | 94.3% | 102% | 95.9% | 99.2% | 108% | 82.7% | 107% | 118% | 88.3% | 86.5% | 110% | 105% | 98.9% | 104% | 98.4% | 99.7% | 96.2% |
| COC(=O)CCC1=C(C)/C(=C/c2[nH]c(-c3ccc[nH]3)cc2OC)N=C1C | 8.11% (active) | 23.9% | 26.6% | 3.57% (active) | 6.04% (active) | -66.9% (active) | 13% | 13.1% | 12.1% | 14.2% | -16.4% (active) | -38.1% (active) | -17% (active) | 24.1% | 21.9% | -30% (active) | 18.7% | -16.4% (active) | 4.36% (active) |  |
| [O-]/[N+](=C\C=C\c1ccccc1)c1ccccc1 | 103% | 97.8% | 113% | 116% | 107% | 102% | 144% | 101% | 141% | 111% | 98.1% | 158% | 102% | 405% | 101% | 102% | 103% | 127% | 115% | 104% |
| COC1CC2CCC(C)C(O)(O2)C(=O)C(=O)N2CCCCC2C(=O)OC(C(C)CC2CCC(O)C(OC)C2)CC(=O)C(C)C=C(C)C(O)C(OC)C(=O)C(C)CC(C)/C=C/C=C/C=C1C (stereo not drawn) | 49.2% | 48.6% | 39.4% | 51.3% | 43.1% | 42.7% | 36.8% | 43% | 64.7% | 42% | 70.4% | 21.1% | 52.4% | 20.4% | 57.2% | 16.6% | 35.8% | 50.8% | 48.5% | 46.2% |
| COc1cccc2c1C(=O)c1c(O)c3c(c(O)c1C2=O)C[C@@](O)(/C(C)=N/NC(=O)c1cccc([N+](=O)[O-])c1)C[C@@H]3OC1CC(N)C(O)C(C)O1 (stereo partly drawn) | -33.6% (active) | -67.4% (active) | -3.02% (active) | -23.8% (active) | -38.5% (active) | -61% (active) | -53.4% (active) | -24.6% (active) | -98.1% (active) | -49.7% (active) | -75.7% (active) | -93.6% (active) | -5.42% (active) | -64.9% (active) | -20% (active) | -38.5% (active) | -25.7% (active) | -37.4% (active) | -43.8% (active) |  |
| COc1ccc2c3c(c(OCCCN(C)C)nc2c1)-c1ccc(Cl)cc1C3=O | -2.72% (active) | 32.1% | 3.92% (active) | 10% (active) | -81.2% (active) | -64.3% (active) | -64.1% (active) | -40.3% (active) | -45.2% (active) | 15.3% | -59% (active) | -57.5% (active) | -62.3% (active) | -91.9% (active) | 43.9% | 86% | 13.9% | 86.9% | -59.2% (active) |  |
| COc1cc(/C=C/C(=O)N2CCN(C(=O)/C=C/c3ccccc3)CC2)cc(OC)c1OC | 108% | 102% | 104% | 103% | 105% | 92.7% | 99.8% | 101% | 113% | 129% | 97% | 97.8% | 85.6% | 125% | 111% | 110% | 107% | 102% | 103% | 109% |
| O=[N+]([O-])c1ccc(Oc2cccc(C(F)(F)F)c2)c([N+](=O)[O-])c1 | 27.7% | 47.6% | 90.3% | 101% | 95.6% | -16% (active) | 97.2% | 47.5% | 2.36% (active) | 95.2% | 11.2% | 52.3% | 19.7% | 53.6% | 32.2% | 108% | 36.9% | 53.7% | 9.6% (active) | 19% |
| C=C(C)[C@@H]1C[C@H](O)Cc2cc(Cl)cc(Cl)c2N1 | 103% | 100% | 100% | 96.6% | 110% | 92.8% | 94.2% | 100% | 107% | 108% | 103% | 108% | 93.6% | 101% | 102% | 104% | 94.5% | 104% | 110% |  |
| O=C1Nc2ccccc2C12Nc1cc(Cl)ccc1S2 (stereo not drawn) | 78.4% | 90.8% | 87.1% | 98.4% | 87.5% | 82.6% | 98.7% | 98.4% | 98.3% | 85.9% | 39.7% | 81.8% | 85.4% | 121% | 87.8% | 78.8% | 86.5% | 138% | 91.6% |  |
| CC(=O)O[C@H]1C(=O)[C@@]2(C)C([C@H](OC(=O)c3ccccc3)[C@]3(O)C[C@H](OC(=O)[C@H](O)[C@@H](NC(=O)c4ccccc4)c4ccccc4)C(C)=C1C3(C)C)[C@]1(OC(C)=O)CO[C@@H]1C[C@@H]2O (stereo partly drawn) | 27.9% | 44.8% | 28.1% | 24.6% | 7.33% (active) | -25.2% (active) | 13.1% | 17.6% | 1.91% (active) | -36.8% (active) | 12.5% | 57.3% | 17% | -17.9% (active) | 30.2% | -8.51% (active) | 13.1% | 45% | 20% | 23.7% |
| CCOC(=O)/C=C(/C)Sc1cc(O)c2ccccc2c1O | -71.4% (active) | 89.4% | -19.9% (active) | 157% | -64% (active) | 12.7% | -34.1% (active) | 159% | 46.6% | -100% (active) | 17.6% | -90% (active) | 14.7% | 46.1% | 32.8% | 30.2% | 5.78% (active) | 5.04% (active) | -94.6% (active) | -12.6% (active) |
| NC(=Nc1ccccc1)SCCCCSC(N)=Nc1ccccc1 | 71.2% | 95% | 85.2% | 82.2% | 101% | 79.1% | 85.1% | 79.5% | 125% | 93.5% | 44.5% | 102% | 67.5% | 73.6% | 90% | 77.5% | 114% | 101% | 84.6% | 83.1% |
